Reference: article PMC4336329 (PLoS ONE, 2015)
The campaign covered roughly 310,000 compounds. About 14,000 (4.5%) showed an effect of 50% or more. The effect is printed as a negative number. The sample holds strong results, similar compounds and a random draw of the others, so the mix is not that of the screen.

target: human ether-à-go-go-related gene (hERG) potassium channel (human, UniProt Q12809); assay: primary screen, population patch clamp on CHO cells stably expressing hERG; higher = less effect of the substance
Sequence (Q12809 whole entry, looked up): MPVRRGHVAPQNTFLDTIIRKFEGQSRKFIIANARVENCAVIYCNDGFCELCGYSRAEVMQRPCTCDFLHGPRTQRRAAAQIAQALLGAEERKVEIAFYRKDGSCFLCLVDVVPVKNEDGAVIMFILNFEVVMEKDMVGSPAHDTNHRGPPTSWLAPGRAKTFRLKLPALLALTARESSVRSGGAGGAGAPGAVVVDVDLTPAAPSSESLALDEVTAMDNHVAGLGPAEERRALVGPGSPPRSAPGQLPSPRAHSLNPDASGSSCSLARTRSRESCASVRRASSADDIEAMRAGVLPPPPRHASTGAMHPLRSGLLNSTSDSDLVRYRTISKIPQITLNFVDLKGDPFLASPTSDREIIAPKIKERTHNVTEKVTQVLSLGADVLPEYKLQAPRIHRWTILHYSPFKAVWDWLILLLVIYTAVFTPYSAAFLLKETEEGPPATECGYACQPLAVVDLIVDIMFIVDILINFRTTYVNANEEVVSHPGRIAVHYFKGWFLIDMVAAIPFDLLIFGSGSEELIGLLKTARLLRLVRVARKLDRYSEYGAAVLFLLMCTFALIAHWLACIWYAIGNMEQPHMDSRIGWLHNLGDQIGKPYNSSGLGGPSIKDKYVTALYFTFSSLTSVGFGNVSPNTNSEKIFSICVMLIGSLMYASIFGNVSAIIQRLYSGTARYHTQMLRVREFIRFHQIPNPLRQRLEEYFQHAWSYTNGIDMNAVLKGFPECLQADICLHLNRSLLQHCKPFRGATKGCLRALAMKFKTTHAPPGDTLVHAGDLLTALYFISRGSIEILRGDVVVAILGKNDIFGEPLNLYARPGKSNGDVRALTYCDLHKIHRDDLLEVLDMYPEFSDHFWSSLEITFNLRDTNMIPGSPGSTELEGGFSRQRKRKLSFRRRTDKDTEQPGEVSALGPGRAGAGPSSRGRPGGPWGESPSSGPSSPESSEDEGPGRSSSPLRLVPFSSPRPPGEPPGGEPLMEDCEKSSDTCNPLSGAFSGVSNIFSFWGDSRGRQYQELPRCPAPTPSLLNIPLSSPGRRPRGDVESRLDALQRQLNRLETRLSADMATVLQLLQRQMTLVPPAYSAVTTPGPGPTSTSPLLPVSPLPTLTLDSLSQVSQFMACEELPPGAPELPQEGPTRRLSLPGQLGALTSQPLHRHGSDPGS
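Also: peak tail current of the secondary pulse compared with the same well before compound.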

| SMILES | hERG current change (%, negative = inhibition) at 10uM [%] |
| --- | --- |
| COc1ccccc1Nc1nc(N)nc(CSC(=S)N2CCC(C)CC2)n1 | -13.7 |
| CC(=O)Oc1ccc(/C=C2/SC(=S)N(Cc3ccccc3)C2=O)cc1 | 10.2 |
| C/C(=N\NC(=O)c1ccncc1)c1c(O)[nH]c(=O)[nH]c1=O | -1.22 |
| C/C(=N/NC(=O)CN1CCN(Cc2ccccc2Cl)CC1)c1ccco1 | -25.4 |
| CCN(CC(=O)NCc1ccc(Cl)cc1)C(=O)/C=C/c1ccc(C#N)cc1 | -62 |
| CS(=O)(=O)Nc1ccc(C(=O)N2CCN(c3ccccc3)CC2)cc1 | -61.9 |
| O=C(CN(c1ccccc1)S(=O)(=O)c1ccc(Cl)cc1)Nc1ccccc1C(=O)N1CCCC1 | -54.2 |
| COc1cccc(C(=O)N/N=C/c2ccc(OC3CSC3)cc2)c1 | 5.4 |
| O=C(Nc1nc2c(F)cccc2s1)C1CC1 | -8.38 |
| COc1ccc(OC)c(NC(=O)c2cc3ccccc3cc2OC)c1 | 2.44 |
| O=C(CSc1ccccc1F)Nc1ccc(N2CCOCC2)cc1 | 3.82 |
| Cc1nn(Cc2ccc(Cl)cc2Cl)c(C)c1NC(=O)CCl | -60.9 |
| O=C(CN(C1CCCCC1)S(=O)(=O)c1ccc(Cl)cc1)NCCCO | -25.8 |
| Cc1csc(Nc2ccccc2C(F)(F)F)n1 | 6.46 |
| O=C(CSc1nnc(-c2cccnc2)n1CCc1ccccc1)NCc1ccccc1 | -10.9 |
| O=C(COc1ccc(S(=O)(=O)NC2CCCCC2)cc1)NC1CCCCC1 | -54.1 |
| CCn1c2ccccc2c2cc(NC(=O)COC(=O)c3cc(OC)c(OC)cc3OC)ccc21 | -3.41 |
| CCN1CCN(C(=O)c2ccccc2N(Cc2ccccc2)S(=O)(=O)c2ccc(OC)cc2)CC1 | -73.1 |
| CC(=O)NC1CC2CCCC(C1)N2CC(=O)N1CCCc2ccccc21 (stereo not shown) | -7.15 |
| Cc1nn(Cc2ccc(C(=O)N3N=C(C(F)F)CC3(O)C(F)F)o2)c(C)c1[N+](=O)[O-] (stereo not shown) | -37.3 |
| Cc1csc(-c2coc3cc(O)cc(C)c3c2=O)n1 | 2.27 |
| COc1ccc(S(=O)(=O)NCc2ccc(C(=O)N(C)Cc3ccco3)cc2)cc1 | -19.1 |
| [O-][Cl+3]([O-])([O-])[O-].c1ccc(-c2cc(-c3ccccc3)[n+](-c3ccccc3)c(-c3ccccc3)c2)cc1 | -71.3 |

| SMILES | hERG current change (%, negative = inhibition) at 10uM [%] |
| --- | --- |
| COc1cccc(CN2CCN(C3CCOCC3)CC2CCO)c1 (stereo not shown) | 0.171 |
| CCCc1nnc(NC(=O)CCC(=O)NCc2ccccc2OC)s1 | 21.4 |
| CC(=O)Nc1cccc(NC(=O)CSc2nc(=O)n(CCN3CCOCC3)c3c2CCCC3)c1 | 0.233 |
| CCOC(=O)c1cnc2ccc(OC)cc2c1NCCN1CCOCC1 | -48.5 |
| COc1ccc(CCn2c(C3CCCCC3)nc3c(c(=O)c4ccccc4n3C)c2=O)cc1OC | -8.08 |
| COc1ccc(-n2cc3ccc([N+](=O)[O-])cc3n2)cc1 | 7.2 |
| CC1CN(c2oc(COc3ccc(Cl)cc3Cl)nc2C#N)CC(C)O1 (stereo not shown) | -13.6 |
| CC(=O)Nc1ccc(S(=O)(=O)N2CCN(C(=O)C3COc4ccccc4O3)CC2)cc1 (stereo not shown) | -7.33 |
| Cc1ccc(S(=O)(=O)N(C)C)cc1NC(=O)c1ccncc1 | 4.33 |
| CCN(CC)CCC(c1ccc(N(C)C)cc1)c1c(O)cc(OC)cc1OC (stereo not shown) | -0.431 |
| CCOC(=O)C1CCCN(Cc2ccccc2Cl)C1 (stereo not shown) | -3.88 |
| COc1cc(/C=C/C(=O)NC(C)C2CC3CCC2C3)cc(OC)c1OC (stereo not shown) | 10.6 |
| Cc1cc(OCCN2CCCC2)ccc1[N+](=O)[O-].O=C(O)C(=O)O | -9.82 |
| CCOc1ccc(CCNC(=O)COC(=O)/C=C/c2ccco2)cc1OCC | 12.9 |
| CN(C)CCCN(C(=O)COc1ccc(Cl)cc1)c1nc2ccc(F)cc2s1.Cl | -21.4 |
| Cc1nc2cc(NC(=O)c3ccc(Br)s3)ccc2s1 | 20 |
| O=C(COc1ccc(-c2ccccc2)cc1)N/N=C/c1ccccc1Br | 19.7 |
| COc1cccc(CNC(=O)CCC2CCCN(C(=O)c3cc(C)on3)C2)c1 (stereo not shown) | 5.3 |
| CCCCCn1c(SC(C)C(C)=O)nc2c1c(=O)[nH]c(=O)n2C (stereo not shown) | -92.5 |
| CCOC(=O)N1CCC(N2C(=O)c3ccccc3C2Nc2cc(C(=O)OC)cc(C(=O)OC)c2)CC1 (stereo not shown) | -17.5 |
| COc1ccc(S(=O)(=O)NCC2CCCN(Cc3ccc(OC)cc3F)C2)cc1 (stereo not shown) | -42 |
| O=C(Nc1ccccc1C(F)(F)F)c1cc(S(=O)(=O)N2CCC3(CC2)OCCO3)ccc1F | -17.1 |
| O=C(Nc1ccc(CN2CCCCC2)cc1)c1ccc(Br)o1 | -33 |
